# Results taken from PubChem BioAssay (NCI).
# Compounds without any hit were thinned out: in the full panel of roughly 83,000, 20% have a hit.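 The endpoint reported here, percent growth, reads 100 for growth as untreated, 0 for no net growth and -100 for all cells dead.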 Values without a mark were called inactive. Calls of active or inactive are those of the source. Rule for the calls: active = growth percent below 10; inactive = the rest.
# Tested on: HL-60(TB) leukemia
# Assay: NCI-60 one-dose screen, 48 h (100 = growth as untreated, 0 = no growth, -100 = all killed)
# Conditions: 10 µM unless noted
row,SMILES,growth
1,Cc1c(Br)cccc1NC(=O)c1sc2nc3c(cc2c1N)CN(Cc1ccccc1)CC3,-30.5% (active)
2,COc1ccc(Cn2nc3c(c2-c2cc(OC)c(OC)c(OC)c2)-c2oncc2CC3)cc1,54.4%
3,Cc1cc2nc(CS)[nH]c2cc1C,80.1%
4,CCN(CC)c1cc(N)c(Cc2c(N)cc(N(CC)CC)cc2Cl)c(Cl)c1,-8.28% (active)
5,CCn1cc(C(=O)O)c(=O)c2cc(F)c(N3CCNCC3)cc21,96.9%
6,COc1c2ccccc2c(OC)c2[nH]c(=O)ccc12,71.5%
7,Nc1ncnc2c1CN(Cc1ccccc1)CC2,105%
8,COc1ccc(-c2ccc3ncc4c(c3c2)n(-c2ccc(N3CCNCC3)c(C(F)(F)F)c2)c(=O)n4C)cn1,-65.4% (active)
9,C=CCn1c(C)nc2cc(Nc3nc(N4CCCC4)nc4ccccc34)ccc21,88.5%
10,CCNc1nc(C(F)(F)F)nc2c1sc(=S)n2-c1ccccc1,98.9%
11,CCCn1cc(/C=N\N=C2\C(=O)Nc3ccc(C)cc32)c2ccccc21,-22.6% (active)
12,O=C1/C(=C/c2cn(-c3ccccc3)nc2-c2ccccc2)SC(=S)N1CCc1ccccc1,102%
13,COc1cccc(CC(C)=C(c2ccc(OCCN3CCCCC3)cc2)c2ccc(OCCN3CCCCC3)cc2)c1,-57.5% (active)
14,CCOC(=O)c1cnc2sc(-c3ccc(OC)cc3)nc2c1Cl,93.8%
15,NC(=O)c1cccc(-c2cc(C(N)=O)ccc2Cl)c1,-22.7% (active)
16,Cc1cc2c(c(C)c1Cl)C(=O)/C(=C/c1cccc([N+](=O)[O-])c1)O2,98.8%
17,O=c1oc2c([nH]c3ccc4ccccc4c32)c2ccccc12,129%
18,Oc1ccccc1/C=N\NC(=S)Nc1ccc(F)cc1,-10.3% (active)
19,COc1cccc(-c2nc3sccn3c2-c2ccnc(NCCNS(=O)(=O)c3ccc(F)cc3)c2)c1,-6.21% (active)
20,COC(=O)[C@]12CC[C@@H](C)[C@H](C)[C@@H]1C1=CC[C@@H]3[C@@](C)(CC#N)C4=C(C[C@@]3(C)[C@]1(C)CC2)OC[C@]4(C)C=O,-10.8% (active)
21,COc1ccc2c(c1)nc(NNC(=O)c1cnccn1)c1cccn12,-6.85% (active)
22,Nc1ccccc1NC(=O)c1ccc(CSc2nc(N3CCOCC3)c3cccn3n2)cc1,-19.4% (active)
23,CC(=O)c1nn(-c2ccccc2)/c(=N/N=Cc2cn(-c3ccccc3)nc2-c2cc3ccccc3oc2=O)s1,102%
24,CCOC(=O)CNC(=O)Nc1ccc(Oc2ccc(NC(=O)NCC(=O)OCC)cc2)cc1,108%
25,CN1CCCN(CCNc2nccc(-c3c(-c4cccc(O)c4)nc4sccn34)n2)S1(=O)=O,69.2%
